Results reported in PubChem BioAssay AID651561 (Sanford-Burnham Center for Chemical Genomics, 2012).
The list shows a part of the results. Active and inactive are the calls of the source. Cut-off read from the data, not from the text of the source: active = IC50 below about 20 µM; inactive = the rest.

Assay: mitochondrial permeability transition pore inhibitors, dose response, biochemical, absorbance, uHTS hits (AID 651561)
Details: isolated mitochondria swelling
For COc1ccc(C2NCc3ccc4c(c3-n3cccc32)OCO4)cc1OC (stereo not drawn), the IC50 was 26.9 µM (inactive).
For CC(Cc1ccccc1)NCCC(c1ccccc1)c1ccccc1 (stereo not drawn), the IC50 was 4.21 µM (active).
In the case of O=Cc1cn(Cc2ccc(F)cc2Cl)c2ccccc12, the IC50 is reported as 32.3 µM (inactive).
